Measured values reported in PubChem BioAssay (Tox21).
Inconclusive results are not listed. A call without a number means that no potency is given here. Active and inactive are the calls of the source. Calls follow the shape of the dose curve; as a rule, active = well fitted cell-killing curve with a large enough effect in the repeat runs; inconclusive = weak or mixed curves, or effect the other way; inactive = flat fitted curve, though single readings scatter.

experiment: qHTS assay to identify small molecule agonists of the constitutive androstane receptor (CAR) signaling pathway - cell viability counter screen (AID 1224836); conditions: HepG2-CYP2B6-hCAR viability, CellTiter-Fluor, 23 h, PK11195 added to every well; series mostly up to 92.4 µM; also: nearly all actives have a fitted effect of over 45% in size
From the text: U.S. Tox21 Program National Center for Advancing Translational Sciences [NCATS] NIH Chemical Genomics Center [NCGC] U.S. Environmental Protection Agency [EPA] National Institutes of Environmental Health Sciences [NIEHS] National Toxicology Program [NTP] U.S. Food and Drug Administration [FDA] Tox21 Assay Overview: The constitutive androstane receptor (CAR) is a nuclear receptor which regulates multiple drug metabolizing enzymes (DMEs) and transporters. Activating CAR will generally increase the transcription and subsequent translation of CYP2B6 and CYP3A4. These two DMEs represent about 50% of the drug metabolizing potential in the body. […] Recently, there have also been studies performed indicating CARs role in energy metabolism and cancer therapy. Therefore, inducing CARs activity could have a potential effect on diabetes and cancer. Identifying environmental toxins and compounds which modulate CAR, through the use of the Tox21 10K compound collection, will be an important step in determining the toxicity and potential therapeutic effects these factors will have on the human body. To differentiate true CAR agonists from cytotoxic substances, the assay is multiplexed with a cell viability assay.
Tox21 Assay Protocol Summary: A double-stable (hCAR and CYP2B6-2.2kb) transfected cell line, derived from human hepatoma (HepG2) cells, was utilized for the duration of the quantitative high-throughput screens. The HepG2-CYP2B6-hCAR cells were dispensed at 2500 cells/4 uL/well in 1536-well white solid bottom plates using a Multidrop Combi. After the assay plates were incubated at 37 C/5% CO2 for 4 hrs, 23 nL of compounds at 15 concentrations (from 5-48 columns) or positive control (from 1 to 4 columns) were transferred to the assay plates using a Pintool station. One uL of PK11195 (final concentration = 0.75 uM) was added, using a Flying Reagent Dispenser, inside each well. After a 23 hr incubation period at 37 C/5% CO2, 1 uL of CellTiter-Fluor reagent was added into each well of the assay plates using a Flying Reagent Dispenser. The fluorescence intensity in the plates was then measured using a ViewLux plate reader.
Potency is read from the fitted curve at half-maximal effect.

| SMILES | Potency | viability change, negative = cytotoxic |
| --- | --- | --- |
| CC(Cc1ccccc1)(NC(=O)CN)c1ccccc1 (stereo not given) | inactive |  |
| CCc1ccc2c(c1)C(=O)c1ccccc1C2=O | inactive |  |
| NC(=O)c1cc[n+](CC2=C(C(=O)[O-])N3C(=O)[C@@H](NC(=O)Cc4cccs4)[C@H]3SC2)cc1 | inactive |  |
| COc1ccc(C(=O)c2ccc(C)cc2)c(O)c1 | inactive |  |
| O=[N+]([O-])c1ccccc1CCO | inactive |  |
| COc1cc(CNC(=O)CCCC/C=C/C(C)C)ccc1O | inactive |  |
| C[C@@H](O)[C@H]1C(=O)N2C(C(=O)O)=C(S[C@@H]3CN[C@H](CNS(N)(=O)=O)C3)[C@H](C)[C@H]12 | inactive |  |
| CCc1cnc(C(=O)O)c(C(=O)O)c1 | inactive |  |
| O=C(c1ccco1)N1CCNCC1 | inactive |  |
| CC/C=C\CCO | inactive |  |
| CCC(CC)C(=O)O | inactive |  |
| CCOc1ccc(NC(C)=O)cc1N | inactive |  |
| CC(C)C[C@H](NC(=O)[C@H](Cc1ccccc1)NC(=O)c1cnccn1)B(O)O | 0.298 µM (active) |  |
| CC(C)(C(=O)O)c1ccc(C(O)CCCN2CCC(C(O)(c3ccccc3)c3ccccc3)CC2)cc1 (stereo not given) | inactive |  |
| O=C(O)c1ccccc1[N+](=O)[O-] | inactive |  |
| CC/C=C/CCO | inactive |  |
| C=CC(=O)NC(C)(C)C | inactive |  |
| Oc1ccc(Oc2ccccc2)cc1 | inactive |  |
| Nc1ccc(-c2ccc(F)cc2)cc1 | inactive |  |
| O=C(O)c1ccc2c(c1)nc(C(=O)NC1CCN(C3CC3)CC1)n2Cc1cc(-c2ccc(Cl)s2)on1 |  | 0.0204% [at 19 µM] (inactive) |

| SMILES | Potency | viability change, negative = cytotoxic |
| --- | --- | --- |
| CC(C)Cc1nccs1 | inactive |  |
| CCCC1CCOC(C)S1 (stereo not given) | inactive |  |
| CCCCCCOC(=O)c1ccccc1 | inactive |  |
| C(/C=C/C=C/Nc1ccccc1)=Nc1ccccc1 | inactive |  |
| O=C(Cl)c1cc(Cl)cc(Cl)c1 | inactive |  |
| O=C(O)c1ccc(O)c(O)c1 | inactive |  |
| CC(CCl)OC(C)CCl (stereo not given) | inactive |  |
| CC1=CC(=C(c2ccc(N)cc2)c2ccc(N)cc2)C=CC1=N |  | -5.57% [at 8.39 µM] (inactive) |
| CC(C)=CCC/C(C)=C/C=N/O | inactive |  |
| O=C(OC1C[C@H]2CC[C@@H](C1)[N+]21CCCC1)C(O)(c1ccccc1)c1ccccc1 (stereo not given in full) | inactive |  |
| NCCOCCOCCN | inactive |  |
| Nc1ncnc2c1ncn2[C@@H]1O[C@H](CO)[C@@H](O)[C@H]1O | inactive |  |
| C[Si](C)(C)O[Si](C)(C)O[Si](C)(C)C | inactive |  |
| OCCCO | inactive |  |
| NC(=O)c1ccccc1 | inactive |  |
| COC(=O)C(C)(C)C | inactive |  |
| CCc1ccc(C(=O)C(C)CN2CCCCC2)cc1 (stereo not given) | inactive |  |
| CCc1c(C)[nH]c2c1C(=O)C(CN1CCOCC1)CC2 (stereo not given) | inactive |  |
| Cc1ccccc1CCO | inactive |  |
| Cc1ccc(S(=O)(=O)NC(=O)NC2CCCC2)cc1 | inactive |  |
